Source: PubChem (National Center for Advancing Translational Sciences (NCATS))
An excerpt weighted towards active compounds, which were near 4.8% of everything screened.
TGFb inhibitor: qHTS for Inhibitors of TGF-b; HepG2 CAGA-GFP TGF-b/SMAD3 reporter, GFP fluorescence, 18 h; TGF-beta stimulated, 500 pg/mL final; Potency, µM (top dose mostly 46.1 µM), hits mostly inhibitors; 410,000 tested, 1.2% active; note: nearly all actives have a fitted effect of over 65% in size
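Smad-responsive CAGA-GFP expression was quantified in HEPG2 cells exposed to compounds and 500 pg/mL final TGF-beta for 18 h at 37 degrees C; unstimulated wells defined full inhibition.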
DRD3 agonist: qHTS of D3 Dopamine Receptor Agonist: qHTS; D(3) dopamine receptor (Homo sapiens), P35462; AID 652048, 2013; D3R DiscoveRx beta-arrestin cells, luminescence, 90 min; max activation, %; 410,000 tested, 0.58% active; in the data active = max activation above about 30%
Target sequence (P35462 whole entry, looked up): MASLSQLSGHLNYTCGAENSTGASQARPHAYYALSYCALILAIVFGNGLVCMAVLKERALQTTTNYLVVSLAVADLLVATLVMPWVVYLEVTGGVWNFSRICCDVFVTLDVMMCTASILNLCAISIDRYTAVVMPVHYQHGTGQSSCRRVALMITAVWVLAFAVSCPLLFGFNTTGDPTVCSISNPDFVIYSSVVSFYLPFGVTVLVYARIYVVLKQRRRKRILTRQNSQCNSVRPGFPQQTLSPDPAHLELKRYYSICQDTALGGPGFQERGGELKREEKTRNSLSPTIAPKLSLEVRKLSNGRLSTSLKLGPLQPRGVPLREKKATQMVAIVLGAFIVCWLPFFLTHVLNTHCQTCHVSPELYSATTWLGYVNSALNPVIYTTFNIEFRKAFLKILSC
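Agonist mode: compounds and dopamine controls were applied to plated cells for 90 min at 37 degrees C after an overnight attachment at 1500 cells/well. Luminescent read-out followed 30 - 60 minutes at room temperature with DiscoveRx detection reagent.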
ATXN viability: Viability Counterscreen for Primary qHTS for Inhibitors of ATXN expression. S2 cells (HEK-293 line with an ATXN2-luciferase reporter) viability, CellTiter-Fluor protease fluorescence, 24 h. Potency, µM (top dose mostly 56.7 µM), usual class: cytotoxic. 400,000 tested, 0.49% active. AID 651635, 2014; note: nearly all actives have a fitted effect of over 40% in size
DRD3 antagonist: qHTS of D3 Dopamine Receptor Antagonist: qHTS. D(3) dopamine receptor (Homo sapiens), P35462. D3R cells, DiscoveRx beta-arrestin luminescence, antagonist mode; stronger effect = lower value. max response, negative = inhibition, %. 360,000 tested, 2.5% active; in the data active = max response below about -50%; inconclusive = no clear call, values can overlap the other calls
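Cells plated overnight at 1500 cells/well, then exposed to library compounds with dopamine controls for 90 minutes at 37 degrees C. DiscoveRx reagent added for 30–60 minutes at room temperature; luminescence read, quantitative HTS format.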
HepG2 viability: qHTS for Inhibitors of TGF-b: Cytotox Counterscreen | HepG2 CAGA-GFP viability, ATP luminescence, 18 h | Potency, µM (top dose mostly 46.1 µM), usual class: cytotoxic | 410,000 tested, 0.76% active | AID 588856, 2011
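CellTiter-Glo luminescence gave cytotoxicity after 18 hours at 37 degrees C. The cells were HepG2 CAGA-GFP in 1% FBS DMEM, stimulated with 500 pg/mL TGF-beta after compound addition. %Activity was normalised to no-cell wells (complete cell-killing) and DMSO (no toxicity), and curves were fitted and classified.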
ATXN2 expr inh: Primary qHTS for Inhibitors of ATXN expression. Potency, µM (titrated, usually from 57 µM), most hits filed as inhibitors. AID 1745845, 2022. 360,000 tested, 0.72% active. HEK-293 ATXN2-luciferase reporter, luminescence, 24 h; note: nearly all actives have a fitted effect of over 55% in size
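qHTS (up to 57 uM final) was run with 24 h compound exposure of reporter cells at 37 °C. Each well was multiplexed: SteadyGlo luminescence measured ATXN2-luciferase expression after a fluorogenic Gly-Phe-AFC viability readout (25 uM final).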
Numbers stand for hits; 0 = inactive; ? = inconclusive; - = no result given; ! = not active in a repeat. Unless noted, calls come from the whole dose curve; as a rule, active = well fitted curve in the direction sought with a large enough effect; inconclusive = small, poorly fitted or top-dose-only effect, or another doubt; inactive = no such curve, though single readings can be large; an effect the other way counts as inactive or inconclusive.

SMILES	TGFb inhibitor	DRD3 agonist	ATXN viability	DRD3 antagonist	HepG2 viability	ATXN2 expr inh
Cc1ccc(CNC(=O)c2c3c(nc4ccccc24)C(=O)N(C2CCCCC2)C3)cc1	0	0	-	-	0	-
CCOC(=O)c1c(C)oc2c1cc(NS(=O)(=O)c1ccc(C)cc1)c1ccccc12	0	0	0	-	0	0
Cc1ccc(/C=C/c2onc(C)c2S(=O)(=O)N2CCC(C(=O)N(CCC(C)C)Cc3ccco3)CC2)cc1	0	0	-	-	0	-
O=C1Cc2cc(Cl)ccc2N1	-	-	0	-	-	0
CCCNC(=O)C1(C)CCCN(Cc2csc(-c3ccccc3)n2)C1 (configuration not stated)	0	44.8	0	-66.3	0	0
COc1ccc(C[C@H]2CN3C(=NC[C@@H]3C(C)C)N2CCNC(=O)CCC2CCCCC2)cc1	0	0	?	?	0	0
OC(COc1ccc(Br)cc1)CN1CCOCC1 (configuration not stated)	0	0	0	0	2.82µM	0
O=C(C[n+]1ccccc1Cl)c1ccc2ccccc2c1	0	-	-	-	0	-
O=C(Cc1ccccc1)NCC(=O)N/N=C/c1ccc([N+](=O)[O-])s1	?	0	?	0	16µM	?
COc1ccc(S(=O)(=O)N(CCc2ccccc2)CC(=O)NCc2ccccc2)cc1OC	0	0	0	-	0	0
O=C(Nc1ccccc1)c1ccc(Cl)c(S(=O)(=O)Nc2ccccc2)c1	0	0	?	-	0	0
CCc1nnc(NS(=O)(=O)c2ccc(N=Cc3c(C)[nH]n(-c4ccc(C)c(C)c4)c3=O)cc2)s1	0	0	0	0	7.08µM	0
Cc1ccc(C(=O)Nc2cccc(-c3nc(CNC(=O)C4(C)CC4)c(C)o3)c2)s1	-	-	0	-	-	-
COc1ccccc1C1C([N+](=O)[O-])=CC([N+](=O)[O-])=CN1C (configuration not stated)	0	0	0	0	0	0
Cc1cc(OCC(=O)N2CCOCC2)c(C(C)C)cc1Cl	0	0	0	-76.6	0	0
COc1cccc2nc(-c3cccs3)nc(NN3C(=O)C=C(C)C3=O)c12	-	-	-	-	-	6.1µM
O=C(NCc1ccc(F)cc1)c1cc(C2CCCCN2S(=O)(=O)Cc2ccccc2)on1 (configuration not stated)	0	0	0	-99.1	0	0
O=C(NCCN1CCCCC1)c1cc(COc2c(F)cccc2F)on1	0	0	0	-62	0	0
COc1ccccc1N1CCN(c2ncnc3c2cnn3-c2cc(Cl)ccc2C)CC1	0	0	0	-	0	?
O=S(=O)(c1cccc2cnccc12)N1CCCNCC1	0	0	0	0	0	25.1µM!
Cc1ccc(Cc2cnc(NC(=O)/C(C#N)=C/c3ccc(-c4ccc([N+](=O)[O-])cc4)o3)s2)cc1	0	0	-	0	0	16µM
O=C(NCc1ccccn1)c1cc(-c2ccc(Cl)cc2)oc1C(F)(F)F	11µM	0	?	0	0	0
C/C(=C\c1ccc(N)cc1)c1nc2ccccc2[nH]1	0	0	0	0	0	0
COc1cc(/C=C2\N=C(C)OC2=O)cc(OC)c1OC	0	0	0	0	0	0
c1ccc2sc(-c3cc4c(c(OC5CCOC5)c3)OCCN(Cc3cccn3-c3nccs3)C4)nc2c1 (configuration not stated)	-	-	0	-	-	-
COc1cc(OC)cc(C(=O)N2CCCc3ccccc32)c1	0	0	0	0	0	0
COc1ccc(-c2noc(-c3ccc(NCc4ccc(C)cc4)c([N+](=O)[O-])c3)n2)cc1OC	0	0	0	-	0	0
O=C1[C@@H]2Cc3c([nH]c4ccccc34)C(c3cccc(Br)c3)N2C(=O)CN1C1CCN(Cc2ccccc2)CC1 (some centres not stated)	15.8µM	0	?	0	0	?
Cc1cn(C2CC3OCC(NC(=O)C(NC(=O)OC(C)(C)C)C(C)OCc4ccccc4)C3O2)c(=O)[nH]c1=O (configuration not stated)	0	-	-	-	0	-
Cc1[nH]nc2c1C(c1ccoc1)C(C#N)=C(N)O2 (configuration not stated)	0	0	?	0	0	0
